According to PubChem BioAssay AID743314 (Broad Institute, 2014):
Results with a measured potency or affinity are listed apart. Results filed as inconclusive are left out. A number with no mark means an inactive call.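 Rule for the calls: active = fitted half-maximal concentration no higher than twice the top tested dose, in every repeat run; inconclusive = repeat runs disagree, poor fit, or flat partial inhibition; inactive = the rest.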

target: Endoplasmic reticulum aminopeptidase 1 (Homo sapiens) (UniProt Q9NZ08); assay: inhibition of human ERAP1 enzyme activity – biochemical, cherry-pick, set 2, plate reader, dose response (AID 743314); conditions: Recombinant ERAP1, Leu-AMC fluorescence, 60 min; series mostly up to 11 µM; activity change, negative = inhibition: at the top concentration;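 note: 0% = neutral control wells and -100% = L-leucinethiol positive control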
Sequence (Q9NZ08 whole entry, looked up): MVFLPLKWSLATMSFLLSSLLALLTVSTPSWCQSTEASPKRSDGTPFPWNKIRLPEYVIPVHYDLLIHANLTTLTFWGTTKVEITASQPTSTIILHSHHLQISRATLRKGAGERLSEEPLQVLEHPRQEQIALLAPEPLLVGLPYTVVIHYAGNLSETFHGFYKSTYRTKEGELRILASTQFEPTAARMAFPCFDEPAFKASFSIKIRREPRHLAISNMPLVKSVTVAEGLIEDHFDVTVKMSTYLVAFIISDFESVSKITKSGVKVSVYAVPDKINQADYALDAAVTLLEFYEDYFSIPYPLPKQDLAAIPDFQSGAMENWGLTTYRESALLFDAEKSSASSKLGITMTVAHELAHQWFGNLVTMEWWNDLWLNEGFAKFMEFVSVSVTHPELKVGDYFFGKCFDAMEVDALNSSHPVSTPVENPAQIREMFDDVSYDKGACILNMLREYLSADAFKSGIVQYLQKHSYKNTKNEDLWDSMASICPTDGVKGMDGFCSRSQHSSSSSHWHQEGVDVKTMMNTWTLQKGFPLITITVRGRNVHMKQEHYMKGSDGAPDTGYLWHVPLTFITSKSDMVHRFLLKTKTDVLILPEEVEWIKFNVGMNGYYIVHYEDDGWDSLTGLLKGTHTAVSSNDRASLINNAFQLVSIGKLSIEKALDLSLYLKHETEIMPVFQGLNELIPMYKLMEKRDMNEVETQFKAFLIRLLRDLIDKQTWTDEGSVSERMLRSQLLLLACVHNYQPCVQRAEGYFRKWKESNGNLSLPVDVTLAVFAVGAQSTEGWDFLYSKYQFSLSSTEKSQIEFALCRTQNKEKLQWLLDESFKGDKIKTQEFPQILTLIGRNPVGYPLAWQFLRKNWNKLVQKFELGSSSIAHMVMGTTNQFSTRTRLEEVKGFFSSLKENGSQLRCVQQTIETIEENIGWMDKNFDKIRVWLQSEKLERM

Which “activity change, negative = inhibition” value does the source give for `COc1ccc(NC(=O)Nc2ccc3c(c2)C(=O)N([C@@H](C)CO)C[C@H](C)[C@H](CN(C)Cc2ccc(C(=O)O)cc2)OCCCC[C@H](C)O3)cc1` here?
The value was 48.4%.

For `COc1ccccc1-c1cn(CC[C@H]2CC[C@H](NS(=O)(=O)c3ccccc3C)[C@@H](CO)O2)nn1`, which “activity change, negative = inhibition” value is on record?
Its value is 20.2%.

`CCCC#Cc1ccc(CC[C@H]2O[C@H]3CC[C@H](CO)O[C@H]3C[C@@H]2NC(=O)CN2CCOCC2)cc1` was tested. Which “activity change, negative = inhibition” value did it give?
The value was 8.84%.

`CCCCCn1c(=NC(=O)c2ccco2)c(C(=O)OCC)cc2c(=O)n3ccccc3nc21` was tested. Which “activity change, negative = inhibition” value did it give?
Its value is -30.4%.

`CN(C)C(=O)[C@@H]1[C@@H](CO)[C@@H]2Cn3c(ccc(/C=C/c4ccccc4)c3=O)[C@@H]2N1C(=O)c1cnccn1` was tested. Which “activity change, negative = inhibition” value did it give?
Its value is 10.7%.

Which “activity change, negative = inhibition” value does the source give for `CCCN1[C@@H]2c3ccc(-c4cccnc4)c(=O)n3C[C@H]1[C@H](CO)[C@H]2C(=O)NCCc1cn(C)cn1` here?
Its value is 38.1%.

For `CCCCC1CCC(C(=O)OC(C)C(=O)Nc2ccc(NC(C)=O)cc2)CC1` (stereo unspecified), which “activity change, negative = inhibition” value is on record?
Its value is -2.34%.

For `O=C(C[C@@H]1C=C[C@H](NC(=O)Nc2cccc(F)c2)[C@H](CO)O1)NCC1CCCCC1`, which “activity change, negative = inhibition” value is on record?
Its value is 59.7% [at 12 µM].

Which “activity change, negative = inhibition” value does the source give for `COc1ccc(CCC(=O)NC2CCCc3ccccc32)cc1OC` (stereo unspecified) here?
Its value is -13.1%.

With `C[C@@H]1CN([C@@H](C)CO)C(=O)c2cc(NC(=O)CCN3CCOCC3)ccc2O[C@@H]1CN(C)S(=O)(=O)c1ccccc1` as the molecule, how does the “activity change, negative = inhibition” value read?
Its value is 15.8%.

How did the “activity change, negative = inhibition” value turn out when `Cc1cccc(NC(=O)Nc2ccc3c(c2)C(=O)N(C)[C@H]2CC[C@H](CC(=O)O)O[C@H]2CO3)c1` was run?
Its value is 28.6%.

Which “activity change, negative = inhibition” value does the source give for `CCN(CC(=O)Nc1ccccc1C(F)(F)F)C(=O)Cn1c(=O)cnc2ccccc21` here?
The value was -3.54%.

With `O=C(c1ccccc1)N1CC(=O)N2[C@H](CO)[C@@H](c3ccc(-c4ccccc4)cc3)[C@H]2C1` as the molecule, how does the “activity change, negative = inhibition” value read?
The value was 33%.

Which “activity change, negative = inhibition” value does the source give for `C[C@H]1CN([C@@H](C)CO)C(=O)c2cc(-c3ccc(F)cc3)cnc2O[C@H]1CN(C)CC1CCCCC1` here?
The value was 36.7%.

`CCN(CC)CCNC(=O)c1ccc(NC(=O)c2ccc(-n3cncn3)c([N+](=O)[O-])c2)cc1` was tested. Which “activity change, negative = inhibition” value did it give?
The value was -9.89%.

For `Cc1ccc(S(=O)(=O)c2cc3ccc(O)cc3oc2=O)cc1C`, which “activity change, negative = inhibition” value is on record?
Its value is 315% [at 5.6 µM].

For `COc1ccc(CN(C)C[C@H]2Oc3c(NC(=O)NC4CCCCC4)cccc3C(=O)N([C@@H](C)CO)C[C@H]2C)cc1`, which “activity change, negative = inhibition” value is on record?
The value was 27.1%.

With `Cc1noc(C)c1NC(=O)N(C)C[C@H]1Oc2c(NC(=O)Nc3ccc(F)cc3)cccc2C(=O)N([C@@H](C)CO)C[C@H]1C` as the molecule, how does the “activity change, negative = inhibition” value read?
The value was 37.4%.

With `CN1CCN(S(=O)(=O)c2cccc(C(=O)N(C)CC(=O)Nc3ccc(F)c(F)c3F)c2)CC1` as the molecule, how does the “activity change, negative = inhibition” value read?
The value was 3.77%.

Which “activity change, negative = inhibition” value does the source give for `N#Cc1ccc(-c2ccc([C@H]3[C@H](CO)N4C(=O)CN(C(=O)C5CC5)C[C@@H]34)cc2)cc1` here?
The value was 22.1%.

With `COc1ccccc1-c1cc(-c2ccccc2)nc(SCC(=O)O)c1C#N` as the molecule, how does the “activity change, negative = inhibition” value read?
Its value is -3.43%.

How did the “activity change, negative = inhibition” value turn out when `COc1ccccc1OCCNC(=O)C1CCCCC1` was run?
The value was 1.14%.

`CCc1nnc(NC(=O)c2cc(S(=O)(=O)N3CCOCC3)ccc2N2CCCCC2)s1` was tested. Which “activity change, negative = inhibition” value did it give?
Its value is -11.6%.

How did the “activity change, negative = inhibition” value turn out when `COc1ccc2c3c(n(C)c2c1)[C@@H](CO)N(C)CC31CN(C(=O)c2cccnc2)C1` was run?
Its value is 27.8%.

For `COc1ccc(CCOC(=O)CNC(=O)c2ccc(Cl)cc2Cl)cc1`, which “activity change, negative = inhibition” value is on record?
The value was 12.7%.

For `Cc1ccc(C)c(NC(=O)C2CC(O)CN2C(=O)Oc2ccccc2)c1` (stereo unspecified), which “activity change, negative = inhibition” value is on record?
The value was -1.41%.

With `C[C@@H]1CN([C@@H](C)CO)C(=O)c2cc(NS(=O)(=O)c3ccc(Cl)cc3)ccc2O[C@@H](C)CCCCO[C@H]1CN(C)C` as the molecule, how does the “activity change, negative = inhibition” value read?
Its value is 37.5% [at 5.6 µM].

With `CCn1c(SCC(=O)NCc2ccccc2)nnc1C(CO)NC(=O)c1ccccc1` (stereo unspecified) as the molecule, how does the “activity change, negative = inhibition” value read?
The value was -14.3%.

With `CCCNC(=O)C[C@@H]1CC[C@@H]2[C@H](COC[C@H](O)CN2C(=O)Nc2cccc(Cl)c2)O1` as the molecule, how does the “activity change, negative = inhibition” value read?
Its value is 47.7%.

How did the “activity change, negative = inhibition” value turn out when `Cc1ccc(S(=O)(=O)Nc2ccc3c(c2)CC(=O)N([C@H](C)CO)C[C@H](C)[C@H](CN(C)Cc2ccccc2)O3)cc1` was run?
The value was 9.49%.

With `CCC(=O)N1[C@@H](CO)[C@@H](c2ccccc2)C12CN(Cc1cccnc1)C2` as the molecule, how does the “activity change, negative = inhibition” value read?
Its value is 43%.

`Cc1nc2cc(NC(=O)C3COc4ccccc4O3)ccc2s1` (stereo unspecified) was tested. Which “activity change, negative = inhibition” value did it give?
Its value is -0.647%.

How did the “activity change, negative = inhibition” value turn out when `COc1ccc(S(=O)(=O)NC[C@@H]2CC[C@H]3[C@H](CN3Cc3cc(F)ccc3F)O2)cc1` was run?
Its value is 36.2%.

For `C[C@H]1CCCCO[C@H](CN(C)C)[C@@H](C)CN([C@@H](C)CO)C(=O)c2cc(NS(=O)(=O)c3ccc(Cl)cc3)ccc2O1`, which “activity change, negative = inhibition” value is on record?
The value was 9.96%.

Which “activity change, negative = inhibition” value does the source give for `CCOc1ccc(NC(=O)C2CCCN2C(=O)Oc2ccccc2)cc1` (stereo unspecified) here?
Its value is 1.06%.

Which “activity change, negative = inhibition” value does the source give for `CN(C(=O)CSc1nnc(C(F)(F)F)n1C)c1c(N)n(Cc2ccccc2)c(=O)[nH]c1=O` here?
Its value is 6.68%.
